Shown are actives, neighbours in structure and some others; about 3.4% of the full set was active somewhere.
MITF TRPM1 inh: reduces MITF-dependent TRPM1 promoter luciferase signal | 330,000 tested, 0.83% active | inhibition, % at 12.5 µM | SK-MEL-5 TRPM1 promoter luciferase, 24 h;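 active = mean inhibition across replicates of 60% or more, whatever share of single replicates reaches that level; inconclusive = some that reach 60%, reason not given; inactive = mean inhibition across replicates below 60%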
EBV LMP1 NFkB: reduces LMP1-driven NF-kappaB luciferase signal. AID 504558. inhibition, % at 12.5 µM. LMP1-induced NF-kappaB luciferase reporter cells, luminescence. 350,000 tested, 0.69% active; in the data active = inhibition above about 41%; inconclusive = no clear call, values can overlap the other calls;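 also: 0% = neutral control wells and 100% = reference inhibitor control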
HIF-2a block: inhibitors of HIF-2a; inhibition, % at 18.8 µM; 360,000 tested, 0.72% active; 786-0 RCC cells HIF-2a reporter, luciferase luminescence, overnight;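 active = inhibition of the luminescence signal of 40% or more relative to plate controls, in a single-dose primary screen at 18.75 µM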
TWEAK Fn14 block: inhibitors of TWEAK-Fn14 interaction signaling; AID 1159606; 360,000 tested, 2% active; inhibition, % at 10 µM; TWEAK-stimulated Fn14 reporter cells, luciferase luminescence, 8 h; in the data active = inhibition above about 50%
TROY NFkB inh: inhibitors of TROY-dependent NF-kB signaling; Q293 LMP1-TROYcd NF-kB luciferase reporter, 4 h; inhibition, % at 10 µM; 360,000 tested, 0.98% active;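 active = compounds whose plate-normalised and pattern-corrected inhibition of the luciferase reporter signal at the single screening dose is 50% or more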
Shn3 inh set2: reduces Shn3 3'UTR luciferase signal in osteoblasts | inhibition, % at 12.5 µM | Clone20 osteoblast Shn3 3'UTR firefly luciferase, 24 h | 360,000 tested, 0.52% active;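 active = mean inhibition of at least 75% with every replicate also reaching 75%; inconclusive = mean inhibition at least 75% but some replicate below; inactive = mean inhibition below 75%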;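 also: 0% = median of neutral control wells and 100% = pilot-screen positive control compound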
Mdm2 MdmX conf: confirmation of inhibitors of human Mdm2/MdmX interaction, set 2; shares compounds with HIF-2a block; SaOS-2 split-luciferase Mdm2/MdmX complementation, luminescence; inhibition, % at 8 µM; 740 tested, 99% active; AID 504601;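 active = mean inhibition of the luminescence signal across two replicates at or above 26 percent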
Target sequence (O15151 whole entry, looked up): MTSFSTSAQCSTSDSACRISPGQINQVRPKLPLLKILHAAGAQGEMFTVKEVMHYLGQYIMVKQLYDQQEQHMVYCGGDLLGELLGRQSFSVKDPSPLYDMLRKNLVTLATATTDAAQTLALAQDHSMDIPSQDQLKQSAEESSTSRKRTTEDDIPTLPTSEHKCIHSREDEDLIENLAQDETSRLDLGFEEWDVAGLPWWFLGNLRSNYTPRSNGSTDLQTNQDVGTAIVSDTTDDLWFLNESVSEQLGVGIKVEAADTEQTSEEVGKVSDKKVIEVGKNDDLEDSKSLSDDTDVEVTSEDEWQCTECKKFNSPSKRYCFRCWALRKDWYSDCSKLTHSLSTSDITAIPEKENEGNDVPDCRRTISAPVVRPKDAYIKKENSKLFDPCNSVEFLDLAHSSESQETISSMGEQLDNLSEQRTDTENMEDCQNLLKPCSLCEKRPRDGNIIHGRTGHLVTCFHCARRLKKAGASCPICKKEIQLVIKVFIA
Target sequence (Q00987 whole entry, looked up): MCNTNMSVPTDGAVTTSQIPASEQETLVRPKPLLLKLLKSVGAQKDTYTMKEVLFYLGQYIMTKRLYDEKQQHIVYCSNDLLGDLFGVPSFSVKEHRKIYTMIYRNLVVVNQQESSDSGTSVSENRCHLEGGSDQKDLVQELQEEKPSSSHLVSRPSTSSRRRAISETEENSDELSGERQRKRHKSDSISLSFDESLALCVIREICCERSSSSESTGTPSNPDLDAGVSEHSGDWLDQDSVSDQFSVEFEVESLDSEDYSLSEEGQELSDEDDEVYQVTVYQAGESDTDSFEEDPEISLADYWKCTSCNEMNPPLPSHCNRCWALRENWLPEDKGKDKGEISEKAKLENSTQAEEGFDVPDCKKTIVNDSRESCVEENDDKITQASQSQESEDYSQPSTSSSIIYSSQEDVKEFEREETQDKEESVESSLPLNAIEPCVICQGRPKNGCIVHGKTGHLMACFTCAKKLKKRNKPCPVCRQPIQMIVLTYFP
HIF-2a inh conf: HIF-2a inhibition, single concentration confirmation | shares compounds with HIF-2a block | 786-0 RCC cells, HIF-2a luciferase reporter luminescence, overnight | inhibition, % at 18.8 µM | 1,800 tested, 56% active | AID 651580;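 active = mean inhibition across four replicates of at least 40 percent at the single tested concentration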
HIF-1a cs: counter-screen for HIF-2a inhibitors: HIF-1a inhibition in MiaPaCa-2 cells; shares compounds with HIF-2a block; MiaPaCa-2 HIF-1a luciferase reporter, desferoxamine, overnight; inhibition, % at 18.8 µM; 1,800 tested, 72% active; AID 651589;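 active = mean inhibition of the reporter signal across four replicates at the single tested dose of 50% or more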
* hit, by the source's call; ? = inconclusive; · = no result shown; ! = not active in a repeat.

SMILES	MITF TRPM1 inh	EBV LMP1 NFkB	HIF-2a block	TWEAK Fn14 block	TROY NFkB inh	Shn3 inh set2	Mdm2 MdmX conf	HIF-2a inh conf	HIF-1a cs
COc1ccc(-c2csc3ncnc(NCCCO)c23)cc1	-3	52*	41*	65*	35	10	·	9	46
O=C(CCN1C(=O)/C(=C/c2ccccc2)SC1=S)N[C@@H](CO)Cc1ccccc1	2	10	50*	-4	-10	-50	98*	·	·
COc1cc(/C=C2\CC(C(C)(C)C)C/C(=C\c3cc(OC)c(OC)c(OC)c3)C2=O)cc(OC)c1OC (stereo not drawn)	84*	?	94*	64*	12	?	102*	·	·
CC(=O)Oc1ccccc1C(=O)C=Cc1cccc([N+](=O)[O-])c1	93*	18	89*	83*	20	56	·	94*	103*
O=[N+]([O-])c1cc(S(=O)(=O)N2CCCCCC2)ccc1Cl	38	-4	40*	-6	18	0	·	29	68*
CCOC(=O)C(CCCOc1ccc(C(C)CC)cc1)C(=O)OCC (stereo not drawn)	-2	9	70*	37	15	31	·	73*	69*
CCOc1cccc(CN2CCC(n3nccc3NC(=O)C3CC3)CC2)c1O	-8	0	7	-6	2	5	·	·	·
Cc1[nH]nc2c1C(c1cc(Br)cs1)C(C#N)=C(N)O2 (stereo not drawn)	33	14	43*	61*	5	-12	·	40*	92*
CCNC(=O)N(C)c1c(CC)nc2ccc(C(=O)N3CCN(C(C)=O)CC3)cn12	·	·	5	-1	-5	-13	·	·	·
CC(=O)OC(CC(=O)O)C[N+](C)(C)C (stereo not drawn)	2	-5	2	-21	12	4	·	·	·
CCOC(=O)Cc1csc(NC(=S)NC(=O)c2ccccc2)n1	-1	-4	85*	-20	10	-21	·	87*	43
COCCNC(=O)C(c1ccccc1F)N(C(=O)C(=O)NC1CCCC1)C1CCCCC1 (stereo not drawn)	5	-3	6	0	3	-1	·	·	·
Brc1ccccc1/C=N/N1CCCCC1	-4	-2	45*	3	-36	-16	·	-19	-7
COc1ccc(NC2=C(C(C)=O)C(c3ccccc3)C(C(C)=O)C(C)(O)C2)cc1 (stereo not drawn)	15	8	4	-4	2	1	·	·	·
CCOc1ccc(N=C2SC(C(=O)Nc3ccccc3C#N)C(N)=C2C(=O)Nc2ccc(Cl)cc2)cc1 (stereo not drawn)	7	-5	-18	-19	25	-14	·	·	·
CCC(=O)NC(c1cccs1)c1cc(Cl)c2cccnc2c1O (stereo not drawn)	52	21	21	13	-5	73	·	·	·
O=[N+]([O-])c1cc(-c2ncccn2)c([N+](=O)[O-])s1	·	11	91*	10	1	5	·	40*	52*
Cc1cc(C)c2nc(C)cc(N/N=C/c3ccc(O)cc3)c2c1	86*	-20	93*	-352	-53	71	103*	·	·
O=[N+]([O-])c1ccc(S(=O)(=O)NCCS(=O)(=O)N2CCN(c3ccccc3)CC2)cc1	16	-4	8	-7	6	3	·	·	·
O=C(NCCc1ccccc1)C1CCCN1C(=O)NCc1ccccc1 (stereo not drawn)	2	0	13	-3	2	12	·	·	·
O=C(NCCc1ccc(Cl)cc1Cl)c1cncc(Br)c1	2	4	-11	25	-8	5	·	·	·
Cn1nnnc1Sc1ncnc2scc(Br)c12	-17	27	96*	99*	68*	97*	·	65*	105*
N#CC(C#N)=CNc1cccnc1	-2	-2	9	3	-1	-4	·	·	·
COc1ccc(C(=O)Nc2ccc(C)cn2)c(OC)c1	75*	75*	62*	102*	76*	18	·	76*	85*
Cc1cc(Cl)ccc1N=c1ssnc1Cl	5	-5	2	2	33	26	·	·	·
SMILES	MITF TRPM1 inh	EBV LMP1 NFkB	HIF-2a block	TWEAK Fn14 block	TROY NFkB inh	Shn3 inh set2	Mdm2 MdmX conf	HIF-2a inh conf	HIF-1a cs
Cc1ccc(NC(=O)c2cc3ccccc3o2)cc1S(=O)(=O)N(C)C	-63	-28	-298	40	-9	-9	·	·	·
COc1cc(/C=C/C(=O)c2ccc([N+](=O)[O-])o2)ccc1O	85*	-21	97*	97*	52*	97*	·	79*	105*
Cc1nn(-c2ccccc2)c(C)c1/C=N/NC(=O)c1cc(-c2cccs2)[nH]n1	25	-19	-18	35	4	13	·	·	·
CC(=O)Nc1ccc(N/C=C/C(=O)c2ccco2)cc1	-59	-17	-224	-9	-9	-103	·	·	·
CC(NC(=O)/C(C#N)=C/c1ccco1)c1ccccc1 (stereo not drawn)	-5	-4	-2	-3	1	1	·	·	·
CN(C)c1ccnc2sc(C(=O)c3ccc(Br)cc3)c(N)c12	-63	1	-200	-48	-69	-62	·	·	·
Cc1ccc2nc(NC(=O)CSCC(=O)OCC(=O)c3ccc(Br)cc3)sc2c1	49	29	57*	74*	64*	65	·	51*	86*
Cc1cccc(N(CC(=O)NCC2CCCO2)C(=O)CCC(=O)Nc2nccs2)c1 (stereo not drawn)	3	4	15	7	-5	-1	·	·	·
O=C(CCCN1C(=O)/C(=C/c2ccccc2)SC1=S)Nc1ccc(C(=O)O)c(O)c1	-8	6	-5	-38	-18	9	·	·	·
CCOC(=O)c1ccc(Oc2nc(NC(C)(C)C)nc(N(C)C)n2)cc1	-3	13	44*	28	24	19	·	50*	-8
CC(C)N(c1ccccc1)c1ccc(NC(=O)CCl)cc1	50	-33	82*	62*	1	-5	102*	62*	100*
